Rows were chosen to be rich in hits. Some 0.28% of all compounds tested hit in one or more screens of this group.
NPYLR7 agonist: activates Aedes aegypti NPYLR7 receptor | HEK293T NPYLR7/Galpha15, GCaMP6s calcium fluorescence | activation, % at 10 µM | 270,000 compounds, 0.15% hits; in the data active means activation above about 40%;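 further: 0% = vehicle and 100% = reference agonist at the receptor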
hcGAS inh: inhibitors of human cGAS. Q8N884. recombinant h-cGAS, ATP depletion, Kinase-Glo luminescence. inhibition, % at 12.5 µM. 290,000 compounds, 0.081% hits. AID 1259398;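 further: 0% = vehicle reaction and 100% = reaction without DNA for no activity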
mcGAS lum: blocks mouse cGAS activity | Q8C6L5 | recombinant cGAS, Kinase-Glo ATP depletion luminescence | inhibition, % at 12.5 µM | 160,000 compounds, 0.15% hits;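 further: 0% = negative control wells and 100% = reference inhibitor with no enzyme activity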
Target sequence (Q8C6L5 whole entry, looked up): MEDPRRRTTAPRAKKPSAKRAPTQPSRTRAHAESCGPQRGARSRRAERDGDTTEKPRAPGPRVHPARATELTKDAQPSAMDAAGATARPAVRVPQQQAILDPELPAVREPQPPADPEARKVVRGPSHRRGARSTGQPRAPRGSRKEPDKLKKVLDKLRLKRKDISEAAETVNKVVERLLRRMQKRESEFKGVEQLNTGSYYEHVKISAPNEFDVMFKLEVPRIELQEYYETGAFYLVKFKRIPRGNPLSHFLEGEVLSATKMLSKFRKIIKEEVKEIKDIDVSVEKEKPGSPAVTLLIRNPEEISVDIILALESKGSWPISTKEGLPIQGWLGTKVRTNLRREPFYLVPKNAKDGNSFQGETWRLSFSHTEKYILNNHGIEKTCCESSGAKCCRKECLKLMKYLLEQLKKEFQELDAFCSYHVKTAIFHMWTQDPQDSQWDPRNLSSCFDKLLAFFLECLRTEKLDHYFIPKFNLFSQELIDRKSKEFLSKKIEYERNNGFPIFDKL
Active calls of the source: *. Unless noted, no stated cut-off is given here; in the data, active means inhibition above about 40%; inactive means the rest.

Cc1ccc(N2C(=O)NC(=O)/C(=C\c3ccc(N(C)C)o3)C2=O)cc1 was read as NPYLR7 agonist 5, hcGAS inh -3 and mcGAS lum -8.
For CCc1ccc(/C=C2\C(=O)NN(c3ccc(Cl)c(Cl)c3)C2=O)cc1 the results were NPYLR7 agonist 6, hcGAS inh -8 and mcGAS lum 15.
Screening Cn1c(N)c(C(=O)CC#N)c(=O)n(C)c1=O returned NPYLR7 agonist 0 and hcGAS inh -1.
Screening O=c1[nH]cnc2c1C(c1cccc([N+](=O)[O-])c1)c1c(nc[nH]c1=O)O2 returned NPYLR7 agonist 0, hcGAS inh -8 and mcGAS lum -7.
Cc1ccc(/C=C2/Oc3cc(O)ccc3C2=O)s1 was read as NPYLR7 agonist 165*, hcGAS inh 6 and mcGAS lum -9.
For CCOC(=O)c1[nH]c2c([N+](=O)[O-])cc(C)cc2c1CCN1C(=O)c2ccccc2C1=O the results were NPYLR7 agonist 4, hcGAS inh 4 and mcGAS lum -7.
For O=C(O)C1C2CC3C1C(=O)Oc1ccc(Br)cc1C1c4sc(=O)[nH]c4SC2C13 (stereo unspecified) the results were NPYLR7 agonist 13, hcGAS inh -1 and mcGAS lum 41*.
For COc1cccc(Cn2cccc2CN(Cc2ccccc2)C(=O)CN(CC(C)C)C(=O)NCc2ccccc2)c1 the results were NPYLR7 agonist -12, hcGAS inh -4 and mcGAS lum -3.
Screening CCC(=O)Nc1ccc(-c2nc3c(C)cccc3o2)c(Cl)c1 returned hcGAS inh -4 and mcGAS lum -5.
CCOc1cc(/C=C2\SC(=S)N(NC(=O)c3ccccc3O)C2=O)ccc1O was read as NPYLR7 agonist 59*, hcGAS inh -8 and mcGAS lum 8.
For Cn1c(=O)c2c(ncn2CC(=O)N2CCOC(COc3ccccc3)C2)n(C)c1=O (stereo unspecified) the results were NPYLR7 agonist 11, hcGAS inh 3 and mcGAS lum 1.
For C=CCOCC(O)CN(Cc1ccc2c(c1)OCO2)Cc1ccc(C)s1 (stereo unspecified) the results were NPYLR7 agonist 19, hcGAS inh -4 and mcGAS lum 83*.
For O=c1[nH]c2ccc(Cl)cc2o1 the results were NPYLR7 agonist 7 and hcGAS inh -4.
For COc1ccc(C2=NNC3=Nc4ccccc4OC3C2)cc1 (stereo unspecified) the results were NPYLR7 agonist -6 and hcGAS inh 2.
Screening CCOc1ccc(/C=C2N=C(/C=C/c3ccccc3)OC/2=O)cc1 returned NPYLR7 agonist 66* and hcGAS inh -4.
`CCNc1ccc(OC)nc1` gave NPYLR7 agonist 55* and hcGAS inh 0.
Screening CC(C)N=C(N)N=C(N)Nc1ccc(Cl)cc1 returned NPYLR7 agonist 6 and hcGAS inh -4.
`COc1ccc2oc(=Nc3cccc(C(C)=O)c3)c(C(N)=O)cc2c1` gave NPYLR7 agonist -10, hcGAS inh -1 and mcGAS lum 0.
For Cc1ccc2c(c1)C1(SCCN1C(=O)c1ccc(Cl)cc1)C(=O)N2Cc1ccc(F)c(F)c1 (stereo unspecified) the results were NPYLR7 agonist 3, hcGAS inh -9 and mcGAS lum -6.
For CC(=O)Nc1nc(COC(=O)c2[nH]c(C)c(C(=O)OC(C)C)c2C)cs1 the results were NPYLR7 agonist 46*, hcGAS inh -4 and mcGAS lum -8.
For CCN(CC)c1ccc(/C=C2\SC(=S)N(CC(=O)O)C2=O)c(O)c1 the results were NPYLR7 agonist 93*, hcGAS inh -18 and mcGAS lum -9.
For O=c1[nH]c2c(Br)c(Br)c(Cl)cc2o1 the results were NPYLR7 agonist -2, hcGAS inh -1 and mcGAS lum 90*.
For COCC1CN(C2CCC2)CC12CCN(C(=O)C1(c3ccccc3)CC1)CC2 (stereo unspecified) the results were hcGAS inh -18 and mcGAS lum -6.
`COc1cc2oc(=O)cc(C)c2c(OC)c1OC(C)=O` gave NPYLR7 agonist -1 and hcGAS inh 2.
`COc1ccc(-n2nc([N+](=O)[O-])c(=Nc3ccc(Br)cc3)n2O)cc1` gave NPYLR7 agonist -7, hcGAS inh 6 and mcGAS lum -6.
`Cc1cc(C)cc(Nc2nc(NCC(C)O)nc3c2cnn3-c2ccccc2)c1` (stereo unspecified) gave NPYLR7 agonist 2, hcGAS inh -5 and mcGAS lum -8.
COc1ccccc1CCNC(=O)c1ccc(Cn2c(C)nc3ccccc32)o1 was read as NPYLR7 agonist 64* and hcGAS inh -3.
Screening O=C1/C(=C/c2ccc3ccccc3n2)Oc2cc(O)ccc21 returned NPYLR7 agonist 8 and hcGAS inh 3.
For CCN(C(=O)CSc1nnc(Cc2cccs2)n1C1CC1)C1CCCCC1 the results were NPYLR7 agonist 8 and hcGAS inh -6.
Screening COc1ccc(S(=O)(=O)NCCCN2CCOCC2)cc1N1CCN(C(=O)CCCCCCl)CC1 returned NPYLR7 agonist 17, hcGAS inh -2 and mcGAS lum -6.
Cc1ccc(C)c(CS(=O)(=O)CC(=O)Nc2ccc(F)cc2F)c1 was read as NPYLR7 agonist -1 and hcGAS inh -7.
O=C1C2C3C=CC(CC3)C2C(=O)N1/N=C\c1cc([N+](=O)[O-])c(O)cc1O (stereo unspecified) was read as NPYLR7 agonist -10, hcGAS inh 0 and mcGAS lum 66*.
For Nc1c(S(=O)(=O)O)cc(Nc2cccc3ccccc23)c2c1C(=O)c1ccccc1C2=O the results were NPYLR7 agonist -15 and hcGAS inh -23.
For C[n+]1ccc(C=CC(=O)c2ccc3c4c(cccc24)CC3)cc1 the results were NPYLR7 agonist 1, hcGAS inh 17 and mcGAS lum 20.
For O=C1NC(=S)S/C1=C/C=C/c1ccccc1 the results were NPYLR7 agonist -6, hcGAS inh -5 and mcGAS lum 4.
CC1=NN(Cc2cccc(C)c2)c2nc3c(c(=O)n(C)c(=O)n3C)n2C1C (stereo unspecified) was read as NPYLR7 agonist 2 and hcGAS inh -13.
Screening Nn1c(O)c(C2=c3cc([N+](=O)[O-])ccc3=NC2=O)sc1=S returned NPYLR7 agonist 1 and hcGAS inh -4.
Cc1cc(C)n(-c2n[nH]c(=S)n2N=Cc2ccc(Br)cc2)n1 was read as NPYLR7 agonist 7 and hcGAS inh -3.
Screening COCCCN(Cc1ccc(C(C)(C)C)cc1)Cc1cccn1Cc1cccc(C)c1 returned NPYLR7 agonist 41*, hcGAS inh -10 and mcGAS lum -5.
`O=c1cc(Cc2ccccc2)nc2c(-c3ccccc3)c(C(F)(F)F)[nH]n12` gave NPYLR7 agonist -11 and hcGAS inh 68*.
`CCOC(=O)CCC(=O)N1CCN(C(=O)c2cc3ccoc3n2Cc2ccc(C)cc2)CC1C` (stereo unspecified) gave NPYLR7 agonist 8, hcGAS inh -4 and mcGAS lum -3.
O=C(NCc1cccc(C(F)(F)F)c1)c1csc(CSc2nnc(-c3ccncc3)n2-c2cccc(C(F)(F)F)c2)n1 was read as NPYLR7 agonist -8, hcGAS inh -1 and mcGAS lum 1.

Compound activity (PubChem)
